Screening results deposited in PubChem BioAssay by National Center for Advancing Translational Sciences (NCATS).
Rab9 promoter act: qHTS Assay for Rab9 Promoter Activators; Potency, µM (doses to about 9.22 µM), without a hit: at the top dose activation, negative = inhibition, hits mostly activators; AID 485297, 2010; Huh7 Rab9 promoter-luciferase reporter, luminescence, 24 h; hit rate 2.8% among 320,000; further: % of control where 0% means no effect; nearly all actives have a fitted effect of over 60% in size
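Luciferase signal after 10 min detection reagent at ambient indicates Rab9 promoter upregulation; stably transfected Huh7 cells were treated 24 h with compound in DMSO at 37 °C, 5% CO2.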
SMN2 splice up: qHTS Assay for Enhancers of SMN2 Splice Variant Expression; Potency, µM (doses to about 46.1 µM), for inactives: top-dose activity change, positive = activation, most hits filed as activators; AID 1458, 2008; hit rate 2.8% among 210,000; HEK293 SMN2-luciferase splicing reporter, luminescence, 30-36 h; further: % of control where 0% means no effect; nearly all actives have a fitted effect of over 55% in size
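qHTS luciferase splicing reporter: luminescence rises when SMN2 exon 7 is included in transfected HEK293 cells. Compound exposure lasted 30-36 h at 37C, with 4.5 mM final sodium butyrate as control, followed by a ONE-Glo read.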
NPC1 promoter act: qHTS Assay for NPC1 Promoter Activators; hit rate 2.4% among 320,000; Huh7 NPC1 promoter luciferase reporter, 24 h; Potency, µM (top dose mostly 9.22 µM), inactives show top-dose activation, hits mostly activators; AID 485313, 2010; further: % of control where 0% means no effect; nearly all actives have a fitted effect of over 60% in size
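Huh7 reporter cells (NPC1 promoter driving luciferase) are dosed with compound for 24 h at 37 °C, 5% CO2; luciferase detection reagent is then added and luminescence measured after 10 min at ambient temperature.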
FLuc modulator: qHTS profiling assay for firefly luciferase inhibitor/activator using purifed enzyme and Km concentrations of substrates (counterscreen for miR-21 project) | Luciferin 4-monooxygenase (Photinus pyralis), P08659 | purified FLuc, Km substrates, luminescence inhibition | Potency, µM (series often up to 57.5 µM), inactives show top-dose activity change, negative = inhibition, actives largely listed as inhibitors | hit rate 6.9% among 360,000 | AID 588342, 2011;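 further: plate controls were vehicle for no effect and reference inhibitor for full effect; nearly all actives have a fitted effect of over 55% in size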
Target sequence (P08659 whole entry, looked up): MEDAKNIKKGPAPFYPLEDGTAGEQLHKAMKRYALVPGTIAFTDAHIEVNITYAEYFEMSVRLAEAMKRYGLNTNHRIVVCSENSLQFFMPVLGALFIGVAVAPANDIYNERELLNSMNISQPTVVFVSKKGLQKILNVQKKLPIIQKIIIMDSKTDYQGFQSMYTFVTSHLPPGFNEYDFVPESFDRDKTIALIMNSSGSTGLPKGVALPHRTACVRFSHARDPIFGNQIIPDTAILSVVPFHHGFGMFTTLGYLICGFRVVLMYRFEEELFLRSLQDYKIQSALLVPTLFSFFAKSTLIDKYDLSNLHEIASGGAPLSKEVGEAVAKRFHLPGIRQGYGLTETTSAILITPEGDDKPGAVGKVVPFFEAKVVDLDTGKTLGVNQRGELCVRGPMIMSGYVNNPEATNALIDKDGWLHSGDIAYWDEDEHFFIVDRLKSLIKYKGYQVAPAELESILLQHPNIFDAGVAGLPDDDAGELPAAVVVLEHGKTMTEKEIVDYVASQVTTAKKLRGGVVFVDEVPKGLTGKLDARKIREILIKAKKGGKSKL
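Purified P. pyralis luciferase, 10 nM final, with Km-level 10 uM D-luciferin and 10 uM ATP in 50 mM Tris acetate pH 7.5, 10 mM Mg acetate, 0.01% Tween-20, 0.05% BSA; 6-point qHTS titration about 60 µM downward; luminescence read.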
ELG1 genotoxic: qHTS screen for small molecules that induce genotoxicity in human embryonic kidney (HEK293T) cells expressing luciferase-tagged ELG1; HEK293T ELG1-luciferase reporter, luminescence, 16 h; Potency, µM (series often up to 46 µM), inactives show at the top dose activity change, positive = activation, hits mostly activators; hit rate 1.3% among 330,000; further: % of control where 0% means no effect; nearly all actives have a fitted effect of over 60% in size
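HEK293T cells expressing luciferase-tagged ELG1 were treated with compound or DMSO for 16 hr at 37°C. Luciferase activity was then read after 30 min with ONE-Glo at room temperature; rising signal flags genetic stress.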
Numbers without * were called inactive; ? = inconclusive; nt = not tested or not shown; [ ] = another dose, or the depositor's remark. An excerpt weighted towards active compounds, which were near 7.5% of everything screened. The call rests on the fitted dose curve; in most records, active means well fitted curve in the direction sought with a large enough effect; inconclusive means small, poorly fitted or top-dose-only effect, or another doubt; inactive means no such curve, though single readings can be large; an effect the other way counts as inactive or inconclusive. Potency means the concentration at half of the fitted maximal effect.

SMILES	Rab9 promoter act	SMN2 splice up	NPC1 promoter act	FLuc modulator	ELG1 genotoxic
CC(=O)NC(C)C(=O)OCC(=O)c1ccc(-c2ccccc2)cc1 (stereo unspecified)	-4%	7%	-3%	13µM*	11%
O=C(CSc1nnc2ccccn12)Nc1ncc(Cl)cc1Cl	?	?	20%	?	18µM*
CCCCOC(=O)c1nnc(-c2ccc(Cl)cc2)o1	-2%	nt	1%	?	-1%
COC(OC)c1ccnc(-c2ccc(OC(C)=O)cc2)n1	5%	?	0%	?	13%
CCCn1nnc(NC(=O)c2cccc(OCC)c2)n1	?	18µM*	?	17µM*	18µM*
COC(=O)C1CCN(C(=O)/C=C/c2ccc(OC)cc2)CC1	1.1µM*	nt	0.28µM*	21µM*	2.3µM*
Cc1cc(-n2c(C)cc(C(=O)COc3cc(F)ccc3[N+](=O)[O-])c2C)no1	0%	nt	-6%	nt	1%
Cc1ccc(S(=O)(=O)N2CCN(S(=O)(=O)c3ccccc3Br)CC2)cc1	nt	nt	nt	nt	0%
COc1ccc(C(=O)O/N=C(\N)c2ccc(Br)cc2)cc1	?	nt	?	3µM*	16%
C(=N\c1nc2ccccc2n1CCN1CCCCC1)/c1cccs1	-6%	-12%	-3%	5%	4%
O=C(CSc1nnc(C2CC2)n1Cc1ccccc1)N1CCNC1=O	nt	nt	nt	nt	2%
CCc1ccc2oc(-c3cc(N)cc(C)c3O)nc2c1	?	?	6%	?	?
O=C(Cc1cccs1)Nc1nc2c(s1)CCCC2	2.8µM*	13µM*	?	17µM*	?
COc1ccc(OC)c(NC(=O)Nc2cccc(OCc3cc(=O)n4cc(C)ccc4n3)c2)c1	nt	nt	nt	1.2µM*	nt
O=c1c(-c2cc(-c3ccccc3)nc3c2COc2ccc(Cl)cc2-3)coc2ccc(F)cc12	nt	-5%	nt	0%	nt
COc1ccc(C(=O)NC(=O)Nc2cc(C)ccn2)cc1	0.79µM*	nt	0.79µM*	0.19µM*	?
c1ccc(CCNc2nc(-c3ccncc3)cs2)cc1	18%	-21%	18%	?	0%
CCc1nc2oc3ccccc3c(=O)c2c(=O)n1-c1ccc(C)cc1	23%	nt	16%	17µM*	?
COc1cccc(C(=O)NCCCNC(=O)c2ccccn2)c1	-4%	nt	0%	-2%	-4%
O=C(Nc1sc2c(c1C(=O)O)CCCCC2)c1ccccc1	0.89µM*	nt	2.8µM*	4.8µM*	-2%
O=[N+]([O-])c1ccc(O)c(/C=N/NC2=NS(=O)(=O)c3ccccc32)c1	12%	-9%	4%	8.5µM*	-4%
COc1ccc(/C=C/C(=O)O)cc1	nt	nt	nt	nt	-1%
C/C(=N\Nc1ccccn1)c1ccc(S(=O)(=O)NCc2ccco2)cc1	-3%	24%	0%	?	0%
CC(OC(=O)c1ccc(Br)o1)C(=O)NCC1CCCCC1 (stereo unspecified)	nt	nt	nt	nt	0%
CCc1ccc(C(=O)Nc2nnn(CC)n2)cc1	0.5µM*	0.5µM*	2µM*	4.3µM*	1.6µM*
SMILES	Rab9 promoter act	SMN2 splice up	NPC1 promoter act	FLuc modulator	ELG1 genotoxic
CC(=O)Nc1ccc(-c2csc(Nc3ncccn3)n2)cc1	0.56µM*	5µM*	0.56µM*	?	9.2µM*
COc1ccc(C(=O)Nc2ccc3oc(-c4ccc5ccccc5c4)nc3c2)cc1Br	nt	-7%	nt	?	nt
O=C(CCCN1C(=O)/C(=C/c2ccccc2Cl)SC1=S)Nc1cccnc1	-32%	nt	-22%	13µM*	-10%
O=C(Nc1ccc(Br)cc1)C1Cc2ccccc2O/C1=N\O (stereo unspecified)	2.8µM*	nt	3.2µM*	?	18µM*
Cc1ccc(O)c(NC(=O)c2cc(-c3ccccc3O)no2)c1	nt	nt	nt	6%	nt
Nc1ccc(-c2nc3ccccc3s2)cn1	1.6µM*	nt	1.3µM*	4.8µM*	9.2µM*
CC(=O)N1CCN(c2ccc(NC(=O)c3cc4ccccc4o3)cc2)CC1	3%	nt	0%	?	-1%
O=C(N/N=C/c1ccc2c(c1)OCO2)c1ccc(COc2cccc3cccnc23)cc1	?	7%	18%	5.4µM*	0%
CCOc1ccc(NC(=O)C(CC(=O)O)Cc2ccc(C)cc2)cc1 (stereo unspecified)	-4%	nt	-1%	-6%	-3%
COc1ccc(Cn2c(CCC(=O)NCCC(C)C)nc3ncccc3c2=O)cc1	-2%	nt	-2%	-3%	2%
Cc1ccc2nc(-c3ccc(SCC(=O)Nc4nnc(C)s4)nc3)[nH]c2c1	2.8µM*	14µM*	2.5µM*	0.6µM*	?
Cc1ccc(CSc2nnc(-c3cccc4ccccc34)o2)cc1	nt	nt	nt	nt	3%
O=C(CSC1=NCCS1)Nc1ccc2ccccc2c1	18%	nt	18%	17µM*	3%
O=C(CCN1C(=O)C2CCCCC2C1=O)Nc1cc(F)ccc1F (stereo unspecified)	-3%	nt	-3%	1%	1%
Cc1ccc2[nH]c(C(=O)Nc3ccc(F)cc3)cc2c1	?	nt	?	?	3%
Cc1sc(NC(=O)c2ccco2)nc1-c1ccccc1	1.6µM*	4.5µM*	3.5µM*	2.1µM*	?
Cc1nc2nc(-c3ccc(Cl)cc3)[nH]n2c(=O)c1Cc1ccccc1	27%	?	?	3µM*	?
O=C(/C=C/c1ccccc1)Nc1scc(-c2ccccc2)c1C(=O)O	1.6µM*	11µM*	2.5µM*	3µM*	12%
Cn1cc(CNC(=O)c2cc(-c3ccc(Br)cc3)nc3ccccc23)cn1	0%	nt	8%	?	-10%
CCCN(CCC)CCCNC(=O)Cn1ncn2c(cc3sc(CC)cc32)c1=O	nt	3%	nt	4%	nt
O=C(Nc1ccc(F)cc1)C1CCCO1 (stereo unspecified)	-15%	0%	-4%	-11%	0%
COc1ccc(NC(=O)c2ccccc2NC(=O)c2ccccc2)cc1	8%	nt	16%	?	6%
COc1cccc(-c2noc(COc3ccccc3Cl)n2)c1	nt	?	nt	11µM*	nt
C=CCn1c(NCc2ccc(N(C)C)cc2)nc2ccccc21	13%	30%	18%	24µM*	5%
COc1ccc(/C=C/C(=O)Nc2ccc(C(N)=O)cc2)cc1OC	2%	nt	-1%	-18%	0%
COc1cccc(/C=C2\Oc3cc(OCC(=O)N4CCCCC4)ccc3C2=O)c1OC	-7%	nt	-5%	9.5µM*	2%
COC(=O)c1cc(C)nc(Sc2ccccc2N)n1	8%	nt	-2%	12µM*	-4%
